An excerpt weighted towards active compounds, which were near 1.4% of everything screened.
Vif-APOBEC3F blk – qHTS for Inhibitors of Vif-A3F Interactions: qHTS; HeLa A3F-eYFP + Vif (tagged APOBEC3F with the HIV-1 protein that degrades it), YFP fluorescence increase; Potency, µM (titrated, usually from 46.1 µM), for the others: at the top dose activity, negative = active; 390,000 tested, 0.2% active; also: potency is read from the fitted curve at half-maximal effect; % of control where 0% means no effect; nearly all actives have a fitted effect of over 65% in size
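HeLa cells stably expressing A3F-eYFP plus Vif, plated and incubated overnight at 37 deg C, then exposed to compounds overnight at 37 deg C. Blocked degradation read as raised yellow fluorescence (Ex 488/Em 500-530).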
Vif-APOBEC3G blk – qHTS for Inhibitors of Vif-A3G Interactions: qHTS. 410,000 tested, 0.076% active. AID 602310, 2012. DNA dC->dU-editing enzyme APOBEC-3G (Homo sapiens), Q9HC16. Potency, µM (series often up to 46.1 µM), inactives show top-dose activity, negative = active, actives largely listed as inhibitors. HeLa A3G-eYFP + Vif (tagged APOBEC3G with the HIV-1 protein that degrades it), YFP fluorescence, overnight; also: potency is read from the fitted curve at half-maximal effect; % is scaled to controls: 0 for no effect and ±100 for the full control effect; nearly all actives have a fitted effect of over 60% in size
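Read-out is eYFP fluorescence (Ex 488/Em 500-530) from Vif-expressing HeLa A3G-eYFP cells; more signal means A3G escaped Vif-mediated degradation. Cells plated overnight, compound pinned in, incubated overnight at 37 deg C.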
Akt phos inh – HTS Assay for Inhibitors of Akt Phophorylation: Primary Screen; Neuro2A IGF-stimulated pAkt S473 HTRF, 20 min; stronger effect = lower value; activity change, % for hits at 50 µM; 360,000 tested, 0.32% active; in the data active = activity change below about -80%; inconclusive = mostly about -51% to -80%; also: % is scaled to controls: 0 for no effect and ±100 for the full control effect
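Neuro2A cells (4,500/well, DMEM with 0.5% FBS) were treated with compound at a single 50 µM final concentration, stimulated with 6 nM IGF for 20 min at 37 °C, and lysed. Phospho-Akt Ser473 was read by HTRF as 665/615 ratio ×10^4.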
TSG101-PTAP inh – qHTS Assay for Iinhibitors of HIV-1 Budding by Blocking the Interaction of PTAP/TSG101. AID 493005, 2010. Tumor susceptibility gene 101 protein (Homo sapiens), Q99816. Potency, µM (highest dose often 115 µM), without a hit: at the top dose activity change, negative = inhibition, hits mostly inhibitors. 340,000 tested, under 10 active. Fluorescence polarization, FITC-PTAP peptide / Tsg101 binding; active = well fitted inhibition curve with a large enough effect in the main read-out, with a control signal flat, not every such curve was filed as active; inconclusive = small, poorly fitted or top-dose-only effect, or effect the other way, or a change in a side signal; inactive = no such curve, though single readings can be large or run the other way; also: potency is read from the fitted curve at half-maximal effect; % of control where 0% means no effect
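FP read-out: FITC-PTAP peptide, 50 nM final, binding Tsg101 binding domain, 10 uM final; 20 min, r.t.; 10 mM HEPES pH 7.5, 0.15 M NaCl, 0.01% Tween 20, 3 mM EDTA, 0.1 mM TCEP.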
S-ASM inh – Inhibitors of Secretory Acid Sphingomyelinase (S-ASM): qHTS; AID 504937, 2011; placental ASM, HMU-PC fluorogenic substrate, 60 min; 340,000 tested, 0.006% active; Potency, µM (top dose mostly 57.5 µM), without a hit: at the top dose activity change, negative = inhibition, usual class: inhibitors; also: potency is read from the fitted curve at half-maximal effect
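Human placenta-derived ASM enzyme was preincubated with compound for 10 minutes at room temperature, then given fluorogenic substrate HMU-PC0 (9 uM final) for 60 minutes at 37 °C; a pH 10 stop preceded fluorescence reading at Ex 386/Em 447 nm.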
ALOX12 inh – Primary qHTS assay for inhibitors of human arachidonate 12S-lipoxygenase (ALOX12): Round 2. Polyunsaturated fatty acid lipoxygenase ALOX12 (Homo sapiens), P18054. purified 12hLO, xylenol orange hydroperoxide absorbance. Potency, µM (doses to about 108 µM), for inactives: top-dose activity change, negative = inhibition, hits mostly inhibitors. 580,000 tested, 1.1% active; also: potency is read from the fitted curve at half-maximal effect; % is scaled to controls: 0 for no effect and ±100 for the full control effect
Target sequence (P18054 whole entry, looked up): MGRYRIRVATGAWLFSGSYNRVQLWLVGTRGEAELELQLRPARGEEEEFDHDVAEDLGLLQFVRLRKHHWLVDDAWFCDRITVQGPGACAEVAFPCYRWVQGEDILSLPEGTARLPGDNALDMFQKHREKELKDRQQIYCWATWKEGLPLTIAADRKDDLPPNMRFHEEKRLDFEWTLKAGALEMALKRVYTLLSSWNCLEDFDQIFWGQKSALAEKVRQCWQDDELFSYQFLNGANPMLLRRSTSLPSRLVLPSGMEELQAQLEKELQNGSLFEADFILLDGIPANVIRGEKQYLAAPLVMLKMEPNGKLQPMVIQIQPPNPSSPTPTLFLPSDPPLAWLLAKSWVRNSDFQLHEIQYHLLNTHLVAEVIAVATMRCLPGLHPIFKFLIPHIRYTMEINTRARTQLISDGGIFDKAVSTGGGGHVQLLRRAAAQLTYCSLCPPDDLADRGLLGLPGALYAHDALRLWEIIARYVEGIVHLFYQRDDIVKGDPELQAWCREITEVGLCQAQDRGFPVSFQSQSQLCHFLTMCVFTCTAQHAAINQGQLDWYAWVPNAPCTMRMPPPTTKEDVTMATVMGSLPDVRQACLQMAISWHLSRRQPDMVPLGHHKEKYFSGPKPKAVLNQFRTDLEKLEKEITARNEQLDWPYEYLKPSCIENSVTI
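Hydroperoxide product was detected by ferrous iron/xylenol orange as the 573 to 405 nm absorbance ratio. Arachidonic acid at 40 uM (final) was turned over for 30 min at room temperature by 150 nM human 12hLO, pH 7.0 Hepes buffer, after 15 min compound preincubation.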
Starred values were filed as active, the others as inactive; i = inactive; ? = inconclusive; . = no result shown; ! = repeats disagree; [ ] = dose if it differs, or a comment. Unless noted, calls follow the shape of the dose curve; as a rule, active = well fitted curve in the direction sought with a large enough effect; inconclusive = small, poorly fitted or top-dose-only effect, or another doubt; inactive = no such curve, though single readings can be large; an effect the other way counts as inactive or inconclusive.

SMILES	Vif-APOBEC3F blk	Vif-APOBEC3G blk	Akt phos inh	TSG101-PTAP inh	S-ASM inh	ALOX12 inh
CCNC(=O)c1ccccc1NC(=O)c1cccc(S(=O)(=O)N2CCC(C)CC2)c1	.	-0.8%	-100.8%*	-1.3%	-0.7%	163.1%
CCOc1cc(/C=C2\C(=O)ON=C2c2ccccc2)ccc1OC	3.1%	?	i	1.9%	-1.0%	12.6µM*
CC(NC(=O)c1nccnc1N)c1cccc(Cl)c1 (stereo not drawn)	.	.	.	.	.	3.0%
COc1cc(-c2nc(-c3ccccc3)c(-c3ccc(Br)cc3)[nH]2)cc(OC)c1O	-9.0%	1.2%	.	.	.	20µM*
Cc1ccc(Cn2cc(CN3CC(N4CCN(Cc5ccccc5F)CC4)CS3(=O)=O)nn2)cc1 (stereo not drawn)	.	.	i	.	.	10.0%
Cc1cc(SCC(=O)NC(=O)NC2CC2)nc2ccccc12	.	.	.	.	.	32.4%
COc1cccc(C(=O)NCCN2CCN(c3ccccc3)CC2)c1	0.9%	0.1%	i	1.9%	1.1%	15.8µM*
Cc1ccc(N=C2NC(=O)/C(=C/c3cn(C)c4ccccc34)S2)cc1C	?	8.91µM*	i	?	?	-13.9%
C(=C\c1ccccn1)/c1ccccc1	.	1.5%	.	.	.	?
COc1ccc(OCCCC(=O)Oc2ccc3oc4ccccc4c3c2)cc1	.	.	.	.	.	12.6µM*
COc1ccccc1/C=C/C=C(/C#N)C(=O)Nc1ccccc1C(=O)O	.	.	.	.	.	7.08µM*
O=C(NCc1ccccc1Cl)c1cccc2c1C(=O)c1ccc(-c3ccc(OC(F)(F)F)cc3)cc1S2(=O)=O	12.6µM*	-8.9%	i	-0.6%	-27.5%	.
CCSc1nnc(-c2cnn(-c3ccccc3)c2-n2cccc2)n1C	-4.3%	2.7%	-114.8%*	-4.0%	2.5%	0.0%
O=C(Cc1ccccc1)NCC1CN(Cc2cccnc2)CC12CN(c1ccccc1)C2 (stereo not drawn)	.	.	.	.	.	13.2%[176 µM]
O=C(C1=C(O)C(=O)N(c2nc3ccc(Cl)cc3s2)C1c1ccco1)c1ccco1 (stereo not drawn)	-5.8%	-6.5%	i	-1.1%	16.4%	7.94µM*!
CN(C(=O)CN1CCN(c2cc(-c3ccc(-c4ccccc4)cc3)ncn2)CC1)c1ccccc1	.	-5.5%	i	.	.	44.7µM*
CCCC(=O)N1Cc2ccccc2CC2(CCCCN2CC2CCOCC2)C1 (stereo not drawn)	.	.	.	.	.	7.0%[6.33 µM]
O=C(NC(=S)NCCC1=CCCCC1)c1ccc(Br)o1	?	0.7%	i	-8.6%	-3.9%	?
CCOc1cc(Br)cc(C(c2c(C(=O)O)[nH]c3ccccc23)c2c(C(=O)O)[nH]c3ccccc23)c1O	-2.1%	5.2%	i	-2.5%	-7.5%	5.62µM*
CCCc1c(C(=O)OCC)sc(N)c1C#N	-4.4%	-0.5%	i	0.1%	1.7%	-6.2%
S=c1[nH]c2ccccc2s1	.	.	.	.	.	28.2µM*!
N#Cc1ccc(CN2CCC3(Cc4ccccc4CNC3=O)C2)cc1 (stereo not drawn)	.	.	.	.	.	0.4%[6.33 µM]
CCOC(=O)C1=C(COC(=O)c2ccccc2OC(F)F)NC(=O)NC1C (stereo not drawn)	-3.8%	-0.4%	i	-2.6%	.	-19.7%
COc1ccc(-c2cnc(C)o2)cc1S(=O)(=O)Nc1ccc(C)c(F)c1	-9.8%	?	.	.	.	50.1µM*!
Cc1ccc(NC(=O)C2=C(c3ccccc3)NC(=S)NC2c2ccc(Cl)cc2)cc1 (stereo not drawn)	.	.	.	.	.	35.5µM*
O=C(O)/C(=C\C=C\c1ccco1)NC(=O)c1ccccc1	.	.	.	.	.	1.58µM*
Cc1ccc(C(=O)N/N=C/c2ccccc2)s1	.	.	.	.	.	-9.2%
